Here are results for 10 molecules from PubChem BioAssay (NCI).

About 79,000 compounds went through this panel and 15% of them were active in at least one assay; those are over-represented in the sample as a whole. A number with no mark means an inactive call. Calls of active or inactive are those of the source. Cut-off read from the data, not from the text of the source: active = growth inhibition above about 70%; inactive = the rest.

Assay [1] in a line: NCI Yeast Anticancer Drug Screen. Data for the rad50 strain (AID 155).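 Note: 0% = growth of vehicle-only cultures of the same strain.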 To be noted: S. cerevisiae rad50 strain growth inhibition, stronger effect = higher value. Put shortly:
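Relative growth inhibition (compound vs vehicle) was measured in yeast with a defined repair-gene alteration.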

Assay [2] in a line: NCI Yeast Anticancer Drug Screen. Data for the mec2-1 strain (AID 157). To be noted: S. cerevisiae mec2-1 strain, stronger effect = higher value. Summed up:
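Readout is yeast growth inhibition, normalised to vehicle-treated controls, in the mec2-1 strain exposed to compound.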

Assay [3] in a line: NCI Yeast Anticancer Drug Screen. Data for the sgs1 mgt1 strain (AID 161).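 Note: 0% = growth of cultures given vehicle only.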 To be noted: S. cerevisiae sgs1 mgt1 strain, stronger effect = higher value. Summed up: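 Compounds are added to genetically altered yeast, and growth is compared with cultures given vehicle alone to give percent inhibition.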
Assay [4] in a line: NCI Yeast Anticancer Drug Screen. Data for the cln2 rad14 strain (AID 165).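 Note: 0% = growth equal to vehicle treated cultures.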 As to conditions: S. cerevisiae cln2 rad14 strain, stronger effect = higher value. Put shortly: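 Relative to vehicle controls, growth inhibition of compound-treated cln2 rad14 yeast was recorded.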
Assay [5] can be described thus: NCI Yeast Anticancer Drug Screen. Data for the bub3 strain (AID 167). As to conditions: S. cerevisiae bub3 mutant strain, stronger effect = higher value. Summed up:
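Screening used yeast with an engineered genetic alteration affecting cell cycle control. Compound-exposed cultures were compared with vehicle cultures, and reduced growth was taken as inhibition.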

Assay [6] is described as follows: NCI Yeast Anticancer Drug Screen. Data for the mlh1 rad18 strain (AID 175). As to conditions: S. cerevisiae mlh1 rad18 strain growth inhibition, stronger effect = higher value. Summed up: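 Test agents were incubated with a yeast strain of defined genotype (DNA damage repair defect). Inhibition of growth was derived by comparison with vehicle-exposed cultures.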
[7] abbreviates: at 5.0 µM (retest, dose inferred, filed as 0.5).
The mark [8] stands for this setting: at 50.0 µM (retest, dose inferred, filed as 5.0).

With `C=C1CC[C@H]2C(C)=CC[C@@H]3[C@H](OC(=O)[C@H]3CN3CCN(c4ccc(C)c([N+](=O)[O-])c4)CC3)[C@@H]12`, the growth inhibition in assay [1] (setting [7]) is 29%; in assay [1] (setting [8]), 65%; in assay [1] (at 50.0 µM) it was 69%; in assay [2] (setting [7]), 30%; in assay [2] (setting [8]) it was 40%; in assay [2] (at 50.0 µM), 66.2%. Moreover, the growth inhibition in assay [3] (setting [7]) was 52%; in assay [3] (setting [8]) it was 76% (active); in assay [3] (at 50.0 µM), 79.6% (active); in assay [4] (setting [7]), 48%; in assay [4] (setting [8]) it was 60%; in assay [4] (at 50.0 µM), 63%. The growth inhibition in assay [5] (setting [7]) was 52%; in assay [5] (setting [8]) it was 71% (active); in assay [5] (at 50.0 µM), 69.8%; in assay [6] (setting [7]) it was 42%; in assay [6] (setting [8]) it was 72% (active); in assay [6] (at 50.0 µM), 47.8%.
As for `O=NNc1ccc(-c2ccc([N+](=O)[O-])cc2)cn1`, the growth inhibition in assay [1] (setting [7]) is 18%; in assay [1] (setting [8]), 47%; in assay [1] (at 50.0 µM) it was 25.4%; in assay [2] (setting [7]), 11%; in assay [2] (setting [8]) it was 37%; in assay [2] (at 50.0 µM), 5.85%. Further, the growth inhibition is 8% in assay [3] (setting [7]); 31% in assay [3] (setting [8]); 30.6% in assay [3] (at 50.0 µM); 26% in assay [4] (setting [7]); 31% in assay [4] (setting [8]); 34.2% in assay [4] (at 50.0 µM). In addition, the growth inhibition in assay [5] (setting [7]) was 14%; in assay [5] (setting [8]) it was 18%; in assay [5] (at 50.0 µM), -11.7%; in assay [6] (setting [7]), 10%; in assay [6] (setting [8]) it was 48%; in assay [6] (at 50.0 µM), 30.1%.
On to `Cc1c2[nH]c3ccc(Br)cc3c2c(C)c2[nH]ccc(=O)c12`, for which the growth inhibition was -5% in assay [1] (setting [7]); 72% (active) in assay [1] (setting [8]); 98.9% (active) in assay [1] (at 50.0 µM); -8% in assay [2] (setting [7]); 59% in assay [2] (setting [8]); 98.7% (active) in assay [2] (at 50.0 µM). For the same molecule, the growth inhibition was -17% in assay [3] (setting [7]); 28% in assay [3] (setting [8]); 99% (active) in assay [3] (at 50.0 µM); -26% in assay [4] (setting [7]); 57% in assay [4] (setting [8]); 97% (active) in assay [4] (at 50.0 µM). Further, the growth inhibition in assay [5] (setting [7]) was 2%; in assay [5] (setting [8]) it was 81% (active); in assay [5] (at 50.0 µM), 98.3% (active); in assay [6] (setting [7]) it was -11%; in assay [6] (setting [8]), 96% (active); in assay [6] (at 50.0 µM), 96.8% (active).
Regarding `COC(=O)c1nc(NC#N)[nH]c(=O)c1CCCCCc1cnc(NC#N)nc1`, the growth inhibition in assay [1] (setting [7]) was -3%; in assay [1] (setting [8]) it was 1%; in assay [1] (at 50.0 µM), -2.4%; in assay [2] (setting [7]), -2%; in assay [2] (setting [8]), -2%; in assay [2] (at 50.0 µM) it was 4.05%. The growth inhibition in assay [3] (setting [7]) is -1%; in assay [3] (setting [8]), 4%; in assay [3] (at 50.0 µM) it was -3.25%; in assay [4] (setting [7]), -4%; in assay [4] (setting [8]), 1%; in assay [4] (at 50.0 µM), 7%. The growth inhibition is 0% in assay [5] (setting [7]); -1% in assay [5] (setting [8]); -0.4% in assay [5] (at 50.0 µM); 0% in assay [6] (setting [7]); -2% in assay [6] (setting [8]); -6.1% in assay [6] (at 50.0 µM).
Regarding `CCCCCC(C1SC(=S)NC1=O)C1SC(=S)NC1=O` (stereo not given), the growth inhibition is 1% in assay [1] (setting [7]); -3% in assay [1] (setting [8]); 96.8% (active) in assay [1] (at 50.0 µM); 2% in assay [2] (setting [7]); 1% in assay [2] (setting [8]); 93.2% (active) in assay [2] (at 50.0 µM). For the same molecule, the growth inhibition in assay [3] (setting [7]) is 5%; in assay [3] (setting [8]), 6%; in assay [3] (at 50.0 µM), 95% (active); in assay [4] (setting [7]) it was -1%; in assay [4] (setting [8]), -1%; in assay [4] (at 50.0 µM) it was 83% (active). For the same molecule, the growth inhibition in assay [5] (setting [7]) was 0%; in assay [5] (setting [8]) it was 0%; in assay [5] (at 50.0 µM) it was 97.6% (active); in assay [6] (setting [7]) it was 0%; in assay [6] (setting [8]), 3%; in assay [6] (at 50.0 µM), 81.8% (active).
In the case of `Oc1ccc(Cc2cc(Cl)cc(Cl)c2O)cc1Cl`, the growth inhibition in assay [1] (setting [7]) is 84% (active); in assay [1] (setting [8]) it was 100% (active); in assay [1] (at 50.0 µM), 99.5% (active); in assay [2] (setting [7]) it was 84% (active); in assay [2] (setting [8]), 99% (active); in assay [2] (at 50.0 µM) it was 99.7% (active). For the same molecule, the growth inhibition in assay [3] (setting [7]) is 68%; in assay [3] (setting [8]) it was 99% (active); in assay [3] (at 50.0 µM), 99.4% (active); in assay [4] (setting [7]) it was 91% (active); in assay [4] (setting [8]) it was 99% (active); in assay [4] (at 50.0 µM), 99.3% (active). The growth inhibition in assay [5] (setting [7]) was 70% (active); in assay [5] (setting [8]) it was 100% (active); in assay [5] (at 50.0 µM), 99.3% (active); in assay [6] (setting [7]) it was 94% (active); in assay [6] (setting [8]) it was 100% (active); in assay [6] (at 50.0 µM) it was 99.2% (active).
As to `Cc1csc2[n+]1C(=O)/C(=C\c1ccc([N+](=O)[O-])cc1)S2`, the growth inhibition in assay [1] (setting [7]) was 30%; in assay [1] (setting [8]), 74% (active); in assay [1] (at 50.0 µM), 69.6%; in assay [2] (setting [7]), 21%; in assay [2] (setting [8]) it was 71% (active); in assay [2] (at 50.0 µM) it was 56.2%. The growth inhibition in assay [3] (setting [7]) is 32%; in assay [3] (setting [8]), 80% (active); in assay [3] (at 50.0 µM), 50.3%; in assay [4] (setting [7]), 7%; in assay [4] (setting [8]) it was 67%; in assay [4] (at 50.0 µM), 57.5%. In addition, the growth inhibition in assay [5] (setting [7]) is 26%; in assay [5] (setting [8]), 76% (active); in assay [5] (at 50.0 µM), 46.9%; in assay [6] (setting [7]), 24%; in assay [6] (setting [8]) it was 82% (active); in assay [6] (at 50.0 µM) it was 78.3% (active).
Consider `CCOC(=O)/C(C#N)=C\c1ccc(N(CCC(=O)O)CCC(=O)O)c(I)c1`, for which the growth inhibition in assay [1] (setting [7]) is 1%; in assay [1] (setting [8]), 77% (active); in assay [1] (at 50.0 µM) it was -6.7%; in assay [2] (setting [7]), -4%; in assay [2] (setting [8]), 77% (active); in assay [2] (at 50.0 µM), 33.5%. In addition, the growth inhibition in assay [3] (setting [7]) was 3%; in assay [3] (setting [8]), 37%; in assay [3] (at 50.0 µM) it was -5.3%; in assay [4] (setting [7]) it was -7%; in assay [4] (setting [8]), 77% (active); in assay [4] (at 50.0 µM), 53.8%. For the same molecule, the growth inhibition in assay [5] (setting [7]) is 35%; in assay [5] (setting [8]) it was 93% (active); in assay [5] (at 50.0 µM), -13.1%; in assay [6] (setting [7]), 10%; in assay [6] (setting [8]), 77% (active); in assay [6] (at 50.0 µM), -6.35%.
In the case of `CC(=O)Oc1ccc2ccccc2c1CN(Cc1c(OC(C)=O)ccc2ccccc12)C(C)=O`, the growth inhibition in assay [1] (setting [7]) is 9%; in assay [1] (setting [8]), 64%; in assay [1] (at 50.0 µM), 88.8% (active); in assay [2] (setting [7]), 9%; in assay [2] (setting [8]), 53%; in assay [2] (at 50.0 µM) it was 72.8% (active). Also, the growth inhibition in assay [3] (setting [7]) is 4%; in assay [3] (setting [8]), 84% (active); in assay [3] (at 50.0 µM), 89.6% (active); in assay [4] (setting [7]), 3%; in assay [4] (setting [8]), 88% (active); in assay [4] (at 50.0 µM) it was 93.8% (active). The growth inhibition in assay [5] (setting [7]) is 3%; in assay [5] (setting [8]) it was 80% (active); in assay [5] (at 50.0 µM), 93.8% (active); in assay [6] (setting [7]), 11%; in assay [6] (setting [8]), 85% (active); in assay [6] (at 50.0 µM), 55%.
In the case of `O=C1O/C(=C(\Cc2ccccc2)c2ccccc2)N(c2ccccc2)C1=O`, the growth inhibition is 5% in assay [1] (setting [7]); 30% in assay [1] (setting [8]); 69.2% in assay [1] (at 50.0 µM); -6% in assay [2] (setting [7]); 23% in assay [2] (setting [8]); 18.6% in assay [2] (at 50.0 µM). The growth inhibition is 0% in assay [3] (setting [7]); 28% in assay [3] (setting [8]); 22.9% in assay [3] (at 50.0 µM); -5% in assay [4] (setting [7]); -9% in assay [4] (setting [8]); -30.2% in assay [4] (at 50.0 µM). In addition, the growth inhibition in assay [5] (setting [7]) was 0%; in assay [5] (setting [8]), 13%; in assay [5] (at 50.0 µM), 14.9%; in assay [6] (setting [7]), -6%; in assay [6] (setting [8]) it was 21%; in assay [6] (at 50.0 µM) it was 28.8%.
